Assay results: the supplement of paper PMC11732987, “Enantioselective OTUD7B fragment discovery through chemoproteomics screening and high-throughput optimisation” (Communications Chemistry, 2025)

Key:
Experiment in all cases: log2 ratio of Biotin-Ahx-Ub-VS probe labelling (fragment/DMSO); higher = less target engagement (more negative = stronger competition), active = hit call of the paper (q ≤ 0.05, log2 ratio ≤ -1)
Settings in all cases: compound concentration: 200 uM; treatment time: 3 h
USP19 = biological target: T1, USP19 (UniProt O94966)
T1 sequence (whole entry): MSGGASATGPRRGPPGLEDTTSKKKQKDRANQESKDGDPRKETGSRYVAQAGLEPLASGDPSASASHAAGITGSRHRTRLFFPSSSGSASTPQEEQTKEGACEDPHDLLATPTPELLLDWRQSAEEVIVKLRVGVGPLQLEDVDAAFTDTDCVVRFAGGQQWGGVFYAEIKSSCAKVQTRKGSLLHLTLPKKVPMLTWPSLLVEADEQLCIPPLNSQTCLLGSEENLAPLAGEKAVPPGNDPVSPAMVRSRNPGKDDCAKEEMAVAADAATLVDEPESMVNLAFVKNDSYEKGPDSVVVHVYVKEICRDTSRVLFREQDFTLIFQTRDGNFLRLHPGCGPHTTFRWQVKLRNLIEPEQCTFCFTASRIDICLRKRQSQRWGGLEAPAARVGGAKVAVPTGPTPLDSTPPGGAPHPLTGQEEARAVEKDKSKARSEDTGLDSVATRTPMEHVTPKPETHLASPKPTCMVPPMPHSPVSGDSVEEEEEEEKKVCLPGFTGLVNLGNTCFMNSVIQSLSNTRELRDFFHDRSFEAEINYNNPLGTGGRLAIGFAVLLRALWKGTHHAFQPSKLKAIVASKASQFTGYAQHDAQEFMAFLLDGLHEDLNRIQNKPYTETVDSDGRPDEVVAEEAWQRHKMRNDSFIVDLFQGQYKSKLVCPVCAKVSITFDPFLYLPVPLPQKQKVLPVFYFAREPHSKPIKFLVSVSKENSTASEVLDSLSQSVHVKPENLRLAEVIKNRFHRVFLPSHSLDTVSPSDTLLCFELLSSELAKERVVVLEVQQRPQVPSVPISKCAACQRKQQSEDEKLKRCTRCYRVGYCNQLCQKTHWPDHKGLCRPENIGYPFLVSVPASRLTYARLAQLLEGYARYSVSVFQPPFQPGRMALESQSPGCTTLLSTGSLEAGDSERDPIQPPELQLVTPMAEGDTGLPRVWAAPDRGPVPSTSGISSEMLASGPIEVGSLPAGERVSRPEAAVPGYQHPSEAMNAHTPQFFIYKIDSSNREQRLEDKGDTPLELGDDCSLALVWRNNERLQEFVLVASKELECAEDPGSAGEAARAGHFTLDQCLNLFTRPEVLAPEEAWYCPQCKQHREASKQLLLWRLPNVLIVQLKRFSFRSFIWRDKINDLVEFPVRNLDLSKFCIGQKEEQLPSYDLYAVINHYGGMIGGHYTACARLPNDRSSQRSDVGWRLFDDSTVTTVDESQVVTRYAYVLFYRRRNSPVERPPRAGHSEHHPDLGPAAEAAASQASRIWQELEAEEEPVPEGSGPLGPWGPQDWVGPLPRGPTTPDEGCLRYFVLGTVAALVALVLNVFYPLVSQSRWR
How it was run: (§1)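 HEK293T lysate, 495 µg per sample in Tris/CHAPS/IGEPAL buffer with protease inhibitors, was treated in triplicate with fragment at 200 µM or vehicle for 3 h and then with Biotin-Ahx-Ub-VS at 0.5 µM final for 1 h. Labelled DUBs were NeutrAvidin-enriched, digested with LysC and trypsin, and run by diaPASEF LC-MS/MS. Spectronaut label-free quantities were global-median-normalised, and values are average log2 fragment/vehicle ratios by unpaired t-test on proteins with ≥2 unique peptides.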

USP22 = biological target: T2, USP22 (UniProt Q9UPT9)
T2 sequence (whole entry): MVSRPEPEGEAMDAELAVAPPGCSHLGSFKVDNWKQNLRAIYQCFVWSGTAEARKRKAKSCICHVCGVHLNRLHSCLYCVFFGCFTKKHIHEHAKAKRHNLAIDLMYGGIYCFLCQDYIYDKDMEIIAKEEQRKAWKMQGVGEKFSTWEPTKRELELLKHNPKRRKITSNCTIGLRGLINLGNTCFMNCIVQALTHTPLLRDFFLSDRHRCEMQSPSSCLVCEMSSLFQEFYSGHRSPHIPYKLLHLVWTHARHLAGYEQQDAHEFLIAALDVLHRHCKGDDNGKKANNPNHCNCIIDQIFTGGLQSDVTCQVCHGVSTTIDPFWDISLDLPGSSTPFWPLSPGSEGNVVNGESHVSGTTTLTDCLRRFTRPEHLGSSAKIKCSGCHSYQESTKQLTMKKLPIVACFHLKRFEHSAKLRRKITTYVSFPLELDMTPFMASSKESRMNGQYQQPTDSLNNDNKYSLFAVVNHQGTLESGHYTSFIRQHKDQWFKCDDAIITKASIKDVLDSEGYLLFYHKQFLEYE
How it was run: as §1

USP24 = USP24 (UniProt Q9UPU5)
USP24, sequence (Q9UPU5 whole entry): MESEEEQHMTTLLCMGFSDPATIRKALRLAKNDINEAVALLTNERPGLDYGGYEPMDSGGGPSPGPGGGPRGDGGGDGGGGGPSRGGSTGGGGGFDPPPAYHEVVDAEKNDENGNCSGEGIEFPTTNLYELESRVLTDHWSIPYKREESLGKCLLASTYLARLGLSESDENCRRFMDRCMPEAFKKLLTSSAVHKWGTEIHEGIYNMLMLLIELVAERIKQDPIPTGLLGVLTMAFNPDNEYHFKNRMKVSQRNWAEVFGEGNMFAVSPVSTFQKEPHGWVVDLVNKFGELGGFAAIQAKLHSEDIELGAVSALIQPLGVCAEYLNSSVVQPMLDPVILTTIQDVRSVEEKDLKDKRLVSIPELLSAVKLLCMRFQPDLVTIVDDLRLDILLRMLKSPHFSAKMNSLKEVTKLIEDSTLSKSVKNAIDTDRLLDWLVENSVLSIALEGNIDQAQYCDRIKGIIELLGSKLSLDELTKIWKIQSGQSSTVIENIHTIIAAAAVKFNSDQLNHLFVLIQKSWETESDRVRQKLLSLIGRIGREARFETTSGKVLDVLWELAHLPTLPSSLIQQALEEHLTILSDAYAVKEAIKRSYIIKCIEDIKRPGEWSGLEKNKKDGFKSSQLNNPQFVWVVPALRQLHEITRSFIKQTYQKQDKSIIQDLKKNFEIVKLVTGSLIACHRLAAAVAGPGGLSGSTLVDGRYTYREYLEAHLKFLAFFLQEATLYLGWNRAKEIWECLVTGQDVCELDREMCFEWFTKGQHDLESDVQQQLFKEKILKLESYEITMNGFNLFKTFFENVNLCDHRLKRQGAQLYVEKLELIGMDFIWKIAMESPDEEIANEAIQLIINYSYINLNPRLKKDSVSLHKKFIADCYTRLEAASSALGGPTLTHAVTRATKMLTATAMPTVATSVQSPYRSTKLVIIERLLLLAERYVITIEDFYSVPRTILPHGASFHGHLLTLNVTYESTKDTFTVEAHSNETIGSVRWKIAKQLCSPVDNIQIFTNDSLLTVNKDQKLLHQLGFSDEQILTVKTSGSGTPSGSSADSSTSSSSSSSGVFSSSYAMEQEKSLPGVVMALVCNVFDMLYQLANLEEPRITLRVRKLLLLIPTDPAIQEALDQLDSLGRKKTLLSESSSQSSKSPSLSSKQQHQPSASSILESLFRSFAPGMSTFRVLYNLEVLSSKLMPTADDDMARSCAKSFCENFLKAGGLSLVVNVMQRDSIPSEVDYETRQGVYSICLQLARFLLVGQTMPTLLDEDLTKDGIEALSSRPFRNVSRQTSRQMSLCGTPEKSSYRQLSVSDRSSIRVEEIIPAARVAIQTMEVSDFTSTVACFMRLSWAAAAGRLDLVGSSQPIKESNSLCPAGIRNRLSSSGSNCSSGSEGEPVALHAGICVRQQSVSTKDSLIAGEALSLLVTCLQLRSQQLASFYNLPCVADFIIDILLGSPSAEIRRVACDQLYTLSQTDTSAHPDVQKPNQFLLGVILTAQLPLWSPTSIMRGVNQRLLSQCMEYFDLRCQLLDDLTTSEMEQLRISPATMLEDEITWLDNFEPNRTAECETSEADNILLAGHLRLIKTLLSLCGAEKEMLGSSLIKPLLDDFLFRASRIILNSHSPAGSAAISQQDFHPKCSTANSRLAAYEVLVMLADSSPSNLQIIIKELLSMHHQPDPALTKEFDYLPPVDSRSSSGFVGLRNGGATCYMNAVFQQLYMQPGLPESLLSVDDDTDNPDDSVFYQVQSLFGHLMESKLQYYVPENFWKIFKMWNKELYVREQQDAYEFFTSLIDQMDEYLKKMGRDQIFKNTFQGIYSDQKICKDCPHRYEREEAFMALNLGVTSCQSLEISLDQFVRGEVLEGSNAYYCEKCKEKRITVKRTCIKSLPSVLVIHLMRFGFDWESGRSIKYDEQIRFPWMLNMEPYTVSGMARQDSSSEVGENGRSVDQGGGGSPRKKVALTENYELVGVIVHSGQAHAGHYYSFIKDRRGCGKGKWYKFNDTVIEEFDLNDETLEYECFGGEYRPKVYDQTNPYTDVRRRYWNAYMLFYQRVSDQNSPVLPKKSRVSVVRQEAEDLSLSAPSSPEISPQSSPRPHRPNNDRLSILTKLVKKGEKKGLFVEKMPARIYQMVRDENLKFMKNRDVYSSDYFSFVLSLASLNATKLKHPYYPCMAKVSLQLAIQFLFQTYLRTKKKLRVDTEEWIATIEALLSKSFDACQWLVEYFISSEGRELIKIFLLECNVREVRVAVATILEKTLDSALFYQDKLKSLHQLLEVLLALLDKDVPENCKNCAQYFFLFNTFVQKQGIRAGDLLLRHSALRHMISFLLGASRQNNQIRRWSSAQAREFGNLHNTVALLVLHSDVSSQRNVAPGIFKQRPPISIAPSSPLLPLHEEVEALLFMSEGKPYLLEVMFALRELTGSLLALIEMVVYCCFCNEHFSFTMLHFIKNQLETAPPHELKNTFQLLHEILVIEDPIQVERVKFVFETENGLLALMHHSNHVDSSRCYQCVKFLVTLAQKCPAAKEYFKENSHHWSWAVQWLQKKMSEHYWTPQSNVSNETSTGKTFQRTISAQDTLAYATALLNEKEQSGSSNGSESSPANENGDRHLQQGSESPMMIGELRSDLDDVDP
How it was run: as §1

USP25 = biological target: T3, USP25 (UniProt Q9UHP3)
T3 sequence (whole entry): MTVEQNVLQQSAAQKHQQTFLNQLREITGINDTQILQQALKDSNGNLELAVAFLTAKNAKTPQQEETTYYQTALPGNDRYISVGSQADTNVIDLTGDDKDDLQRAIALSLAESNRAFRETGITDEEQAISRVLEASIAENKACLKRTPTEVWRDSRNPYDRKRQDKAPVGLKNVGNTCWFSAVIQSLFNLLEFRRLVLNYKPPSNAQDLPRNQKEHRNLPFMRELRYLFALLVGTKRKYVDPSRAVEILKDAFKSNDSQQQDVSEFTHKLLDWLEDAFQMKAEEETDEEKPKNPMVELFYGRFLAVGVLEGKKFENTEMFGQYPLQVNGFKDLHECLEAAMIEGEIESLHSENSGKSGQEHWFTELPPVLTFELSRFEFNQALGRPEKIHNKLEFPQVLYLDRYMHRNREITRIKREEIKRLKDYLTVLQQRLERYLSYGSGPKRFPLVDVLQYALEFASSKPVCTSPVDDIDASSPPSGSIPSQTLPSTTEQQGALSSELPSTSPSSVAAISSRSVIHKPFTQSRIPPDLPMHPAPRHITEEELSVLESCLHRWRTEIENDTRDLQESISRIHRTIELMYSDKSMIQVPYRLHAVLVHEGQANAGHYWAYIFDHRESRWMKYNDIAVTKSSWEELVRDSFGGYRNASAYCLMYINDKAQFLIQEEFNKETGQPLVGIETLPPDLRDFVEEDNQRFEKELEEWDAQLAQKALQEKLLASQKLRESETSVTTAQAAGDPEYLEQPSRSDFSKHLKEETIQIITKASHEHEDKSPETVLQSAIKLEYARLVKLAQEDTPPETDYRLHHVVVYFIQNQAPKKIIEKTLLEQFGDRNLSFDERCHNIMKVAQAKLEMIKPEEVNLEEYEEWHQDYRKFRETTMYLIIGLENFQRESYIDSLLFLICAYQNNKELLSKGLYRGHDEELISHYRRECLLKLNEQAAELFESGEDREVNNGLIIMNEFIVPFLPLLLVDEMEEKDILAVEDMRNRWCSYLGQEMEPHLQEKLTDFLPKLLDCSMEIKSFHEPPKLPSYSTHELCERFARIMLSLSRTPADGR
How it was run: as §1

USP28 = biological target: T4, USP28 (UniProt Q96RU2)
T4 sequence (whole entry): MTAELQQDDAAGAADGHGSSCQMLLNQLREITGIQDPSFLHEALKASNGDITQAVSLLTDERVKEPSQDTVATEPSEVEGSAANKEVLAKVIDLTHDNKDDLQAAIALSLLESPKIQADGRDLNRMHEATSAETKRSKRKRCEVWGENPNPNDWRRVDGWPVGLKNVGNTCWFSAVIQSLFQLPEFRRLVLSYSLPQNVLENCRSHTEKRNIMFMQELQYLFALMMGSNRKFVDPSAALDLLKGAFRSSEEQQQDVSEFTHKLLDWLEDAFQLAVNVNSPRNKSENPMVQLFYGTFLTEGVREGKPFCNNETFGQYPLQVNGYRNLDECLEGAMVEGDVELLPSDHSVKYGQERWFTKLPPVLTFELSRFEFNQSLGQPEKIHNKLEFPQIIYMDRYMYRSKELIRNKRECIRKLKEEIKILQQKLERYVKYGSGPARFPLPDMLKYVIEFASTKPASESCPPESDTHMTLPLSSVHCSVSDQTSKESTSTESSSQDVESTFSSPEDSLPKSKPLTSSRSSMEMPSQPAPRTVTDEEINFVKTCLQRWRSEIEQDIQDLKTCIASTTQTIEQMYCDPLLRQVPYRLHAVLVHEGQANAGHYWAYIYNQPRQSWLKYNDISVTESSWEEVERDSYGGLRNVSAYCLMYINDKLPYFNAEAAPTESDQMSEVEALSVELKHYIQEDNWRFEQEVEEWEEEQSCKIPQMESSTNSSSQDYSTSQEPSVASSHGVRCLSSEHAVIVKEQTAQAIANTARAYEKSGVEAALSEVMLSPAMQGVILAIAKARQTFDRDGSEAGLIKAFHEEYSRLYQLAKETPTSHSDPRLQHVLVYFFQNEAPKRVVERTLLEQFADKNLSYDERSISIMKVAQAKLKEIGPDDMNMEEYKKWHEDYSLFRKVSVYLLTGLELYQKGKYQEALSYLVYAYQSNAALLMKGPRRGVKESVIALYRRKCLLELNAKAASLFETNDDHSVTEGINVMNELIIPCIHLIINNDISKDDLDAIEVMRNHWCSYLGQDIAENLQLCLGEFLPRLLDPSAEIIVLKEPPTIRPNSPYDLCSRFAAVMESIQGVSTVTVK
How it was run: as §1

Measured: log2 ratio of Biotin-Ahx-Ub-VS probe labelling

O=C(CCl)NC1CCC(C(F)(F)F)CC1 (stereo not given)
inactive: USP19 -0.155 | USP22 0.067 | USP24 -0.771 | USP25 -0.322 | USP28 -0.705
